Measurements taken from PubChem BioAssay (Tox21).
Inconclusive results are not listed. The source made the active and inactive calls. Unless noted, calls follow the shape of the full dose curve.

Legend:
[1] = qHTS assay to identify small molecule agonists of the peroxisome proliferator-activated receptor delta (PPARd) signaling pathway - cell viability counter screen (AID 743211; active = well fitted curve in the direction sought with a large enough effect in the repeat runs; an effect the other way counts as inactive or inconclusive; also: % is scaled to controls: 0 for no effect and ±100 for the full control effect; nearly all actives have a fitted effect of over 55% in size)
Summary of the method: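 Luminescent ATP viability assay (CellTiter-Glo, 30 min RT) in UAS-bla HEK293H cells carrying the PPAR delta reporter construct, 3000 cells/well, after a 17 h compound treatment at 37 C.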

[2] = biological target: Bile acid receptor (Homo sapiens) (UniProt Q96RI1); assay: qHTS assay to identify small molecule antagonists of the farnesoid-X-receptor (FXR) signaling pathway (AID 743217; active = well fitted inhibition curve with a large enough effect in the signal ratio in the repeat runs, not every such curve was filed as active; the % refers to the signal ratio; also: % is scaled to controls: 0 for no effect and ±100 for the full control effect)
Bile acid receptor (Homo sapiens), sequence (Q96RI1 whole entry, looked up): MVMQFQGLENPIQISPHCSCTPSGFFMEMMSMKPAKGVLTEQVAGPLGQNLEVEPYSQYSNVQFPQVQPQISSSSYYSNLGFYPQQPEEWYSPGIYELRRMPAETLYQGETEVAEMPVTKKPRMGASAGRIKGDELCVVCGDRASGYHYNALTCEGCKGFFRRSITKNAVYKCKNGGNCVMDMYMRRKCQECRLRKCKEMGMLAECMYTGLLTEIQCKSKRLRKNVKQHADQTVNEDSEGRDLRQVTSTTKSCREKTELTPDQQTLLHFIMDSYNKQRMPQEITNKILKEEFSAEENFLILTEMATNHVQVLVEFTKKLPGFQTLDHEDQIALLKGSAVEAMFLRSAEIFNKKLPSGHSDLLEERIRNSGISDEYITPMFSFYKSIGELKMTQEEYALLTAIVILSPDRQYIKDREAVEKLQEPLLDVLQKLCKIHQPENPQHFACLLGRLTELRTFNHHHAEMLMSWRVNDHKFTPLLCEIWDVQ
Summary of the method: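 FRET fluorescence after 2 h room-temperature LiveBLAzer loading gives the readout. Prior step: FXR-bla HEK 293T cells, seeded and incubated 5 h, received test compounds plus 50 uM final CDCA for 16 h at 37 °C.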

[3] = qHTS assay to identify small molecule agonists of the farnesoid-X-receptor (FXR) signaling pathway - cell viability counter screen (AID 743218; active = well fitted curve in the direction sought with a large enough effect in the repeat runs; an effect the other way counts as inactive or inconclusive; also: % is scaled to controls: 0 for no effect and ±100 for the full control effect; nearly all actives have a fitted effect of over 45% in size)
Summary of the method: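 Readout: CellTiter-Glo luminescence, 30 min RT, multiplexed after the FXR-bla FRET reading. HEK 293T FXR-UAS-bla cells received compound 5 h post-plating and were incubated 16 h at 37 C.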

[4] = biological target: Bile acid receptor (Homo sapiens) (UniProt Q96RI1); assay: qHTS assay to identify small molecule agonists of the farnesoid-X-receptor (FXR) signaling pathway (AID 743220; active = well fitted activation curve with a large enough effect in the signal ratio in the repeat runs, not every such curve was filed as active; the % refers to the signal ratio; also: % is scaled to controls: 0 for no effect and ±100 for the full control effect)
Summary of the method: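 FXR-UAS-bla HEK 293T cells carrying a UAS-driven beta-lactamase reporter were plated for 5 h at 37C/5% CO2, then exposed to DMSO-dissolved Tox21 10K compounds for 16 h at 37C. A LiveBLAzer B/G FRET substrate was loaded for 2 h at room temperature before fluorescence reading.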

[5] = qHTS assay to identify small molecule antagonists of the farnesoid-X-receptor (FXR) signaling pathway - cell viability counter screen (AID 743221; active = well fitted cell-killing curve with a large enough effect in the repeat runs, not every such curve was filed as active; also: % is scaled to controls: 0 for no effect and ±100 for the full control effect; nearly all actives have a fitted effect of over 50% in size)
Summary of the method: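 In GeneBLAzer FXR-UAS-bla HEK 293T cells stimulated with 50 uM chenodeoxycholic acid (final), compounds acted for 16 h at 37 C. Viability was assessed afterwards by CellTiter-Glo luminescence.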

[6] = qHTS assay to identify small molecule agonists of the vitamin D receptor (VDR) signaling pathway - cell viability counter screen (AID 743224; active = well fitted curve in the direction sought with a large enough effect in the repeat runs; an effect the other way counts as inactive or inconclusive; also: series mostly up to about 63 µM; % is scaled to controls: 0 for no effect and ±100 for the full control effect; nearly all actives have a fitted effect of over 50% in size)
Summary of the method: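 In parallel with the bla FRET readout, cytotoxicity toward VDR-bla cells after 16 h compound exposure was assessed by CellTiter-Glo, with luminescence recorded after a 30 min room-temperature incubation.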

[7] = qHTS assay to identify small molecule antagonists of the vitamin D receptor (VDR) signaling pathway - cell viability counter screen (AID 743225; active = well fitted curve in the direction sought with a large enough effect in the repeat runs; an effect the other way counts as inactive or inconclusive; also: % is scaled to controls: 0 for no effect and ±100 for the full control effect; nearly all actives have a fitted effect of over 50% in size)
Summary of the method: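 Luminescent cell viability (CellTiter-Glo) in VDR-bla HEK 293T cells after 16 h compound exposure at 37C in the presence of 3 nM final 1-alpha,25-dihydroxy vitamin D3.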

[8] = qHTS assay to identify small molecule agonists of the NFkB signaling pathway - cell viability counter screen (AID 1159515); also: series mostly up to about 61 µM; % is scaled to controls: 0 for no effect and ±100 for the full control effect; nearly all actives have a fitted effect of over 55% in size
Summary of the method: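 Plate 2,000 NFkB-bla ME-180 cells/well; incubate overnight. Add compounds, 5 hr at 37 C. Add FRET substrate, 1.5 hr RT. Add CellTiter-Glo, 30 min RT; read luminescence.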

[9] = qHTS assay to identify small molecule agonists of the endoplasmic reticulum stress response signaling pathway (AID 1159516; active = well fitted activation curve with a large enough effect in the signal ratio in the repeat runs, not every such curve was filed as active; the % refers to the signal ratio; also: % is scaled to controls: 0 for no effect and ±100 for the full control effect)
Summary of the method: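 Beta-lactamase expression from the ER stress response element in HeLa reporter cells is quantified with the LiveBLAzer B/G FRET substrate, read at 405 nm excitation after 2 hr at room temperature, following 5 hr compound treatment at 37 C.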

[10] = qHTS assay to identify small molecule agonists of the endoplasmic reticulum stress response signaling pathway - cell viability counter screen (AID 1159517); also: series mostly up to about 61 µM; % is scaled to controls: 0 for no effect and ±100 for the full control effect; nearly all actives have a fitted effect of over 50% in size
Summary of the method: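 Cytotoxicity of test compounds toward ESRE-bla HeLa cells was assessed after 5 hr exposure. The luminescent CellTiter-Glo signal was measured 30 min after reagent addition.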

[11] = qHTS assay to identify small molecule antagonists of the retinoid-related orphan receptor gamma (ROR-gamma) signaling pathway - cell viability counter screen (AID 1159520; active = well fitted curve in the direction sought with a large enough effect in the repeat runs; an effect the other way counts as inactive or inconclusive)
Summary of the method: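 Tet-on ROR gamma CHO cells (1,000/well) were plated 4 hr, given compounds in DMSO for 2 hr at 37 C, then induced with 1 uM final doxycycline for 16 hr. Viability was read as ATP by CellTiter-Glo luminescence after 30 min.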

[12] = biological target: Nuclear receptor ROR-gamma (Homo sapiens) (UniProt P51449); assay: qHTS assay to identify small molecule antagonists of the retinoid-related orphan receptor gamma (ROR-gamma) signaling pathway (AID 1159521; active = well fitted curve in the direction sought with a large enough effect in the repeat runs; an effect the other way counts as inactive or inconclusive)
Summary of the method: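 CHO cells expressing RORγ under a TET-on promoter, luciferase under RORE control. Dox 1 uM final, 16 h; compounds added 2 h prior. Luminescence decrease measured.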

[13] = qHTS assay to identify small molecule agonists of the AP-1 signaling pathway - cell viability counter screen (AID 1159525); also: nearly all actives have a fitted effect of over 55% in size
Summary of the method: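 Each titration point was normalised to DMSO and tetra n-octyl ammonium bromide controls. The read was Cell Titer Glo luminescence after 30 min at RT, following 5 h compound exposure of ME-180 AP-1-bla cells at 37 °C.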

[14] = qHTS assay to identify small molecule agonists of the AP-1 signaling pathway (AID 1159526); also: % is scaled to controls: 0 for no effect and ±100 for the full control effect
[15] = biological target: Retinoic acid receptor RXR-alpha (Homo sapiens) (UniProt P19793); assay: qHTS assay to identify small molecule agonists of the RXR signaling pathway (AID 1159527); also: nearly all actives have a fitted effect of over 35% in size; also: potency is read from the fitted curve at half-maximal effect
Retinoic acid receptor RXR-alpha (Homo sapiens), sequence (P19793 whole entry, looked up): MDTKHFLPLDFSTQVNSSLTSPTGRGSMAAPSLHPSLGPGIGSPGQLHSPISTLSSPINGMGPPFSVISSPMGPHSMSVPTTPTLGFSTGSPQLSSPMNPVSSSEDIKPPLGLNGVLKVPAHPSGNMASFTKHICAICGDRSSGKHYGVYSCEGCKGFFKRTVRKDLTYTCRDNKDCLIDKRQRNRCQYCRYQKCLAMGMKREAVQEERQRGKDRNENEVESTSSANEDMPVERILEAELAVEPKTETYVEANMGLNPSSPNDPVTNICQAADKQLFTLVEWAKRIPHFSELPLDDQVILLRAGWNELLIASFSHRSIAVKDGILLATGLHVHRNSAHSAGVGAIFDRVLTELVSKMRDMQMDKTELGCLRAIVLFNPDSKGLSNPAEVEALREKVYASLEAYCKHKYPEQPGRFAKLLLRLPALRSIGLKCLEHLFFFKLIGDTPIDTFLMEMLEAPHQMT
Summary of the method: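 Beta-lactamase reporter assay, agonist format. Engineered HEK 293T line, charcoal-stripped FBS at 2%, overnight (16 hr) exposure, fluorescence at 460 and 530 nm after 405 nm excitation.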

[16] = qHTS assay to identify small molecule antagonists of the peroxisome proliferator-activated receptor delta (PPARd) signaling pathway - cell viability counter screen (AID 743213; active = well fitted curve in the direction sought with a large enough effect in the repeat runs; an effect the other way counts as inactive or inconclusive)
Summary of the method: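 In this counter screen, HEK293H cells carrying a UAS-beta-lactamase reporter are co-treated with test compounds and 300 nM L165041 (final) for 17 h at 37 C; cell viability is quantified by CellTiter-Glo luminescence.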

[17] = biological target: Peroxisome proliferator-activated receptor delta (Homo sapiens) (UniProt Q03181); assay: qHTS assay to identify small molecule antagonists of the peroxisome proliferator-activated receptor delta (PPARd) signaling pathway (AID 743215; active = well fitted inhibition curve with a large enough effect in the signal ratio in the repeat runs, not every such curve was filed as active; the % refers to the signal ratio)
Peroxisome proliferator-activated receptor delta (Homo sapiens), sequence (Q03181 whole entry, looked up): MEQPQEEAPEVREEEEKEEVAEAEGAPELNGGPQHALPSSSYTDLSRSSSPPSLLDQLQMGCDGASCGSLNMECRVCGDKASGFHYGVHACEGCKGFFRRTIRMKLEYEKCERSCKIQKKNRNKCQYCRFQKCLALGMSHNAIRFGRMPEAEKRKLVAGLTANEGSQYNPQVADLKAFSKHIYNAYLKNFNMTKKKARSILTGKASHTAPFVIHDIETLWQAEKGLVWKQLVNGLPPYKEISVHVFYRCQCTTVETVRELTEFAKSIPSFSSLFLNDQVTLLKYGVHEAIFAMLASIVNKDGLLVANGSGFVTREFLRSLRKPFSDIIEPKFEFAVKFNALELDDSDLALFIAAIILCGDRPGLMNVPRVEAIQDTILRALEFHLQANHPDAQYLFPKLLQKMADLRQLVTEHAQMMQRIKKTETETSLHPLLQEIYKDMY
Summary of the method: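 Fluorescence from cleaved LiveBLAzer B/G FRET substrate (2 h, room temperature) reports PPARd-driven beta-lactamase in HEK293H UAS-bla cells. Cells had been treated 17 h at 37 C with compound plus 300 nM final L165041.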

[18] = biological target: Vitamin D3 receptor (Homo sapiens) (UniProt P11473); assay: qHTS assay to identify small molecule agonists of the vitamin D receptor (VDR) signaling pathway (AID 743222); also: % is scaled to controls: 0 for no effect and ±100 for the full control effect
Vitamin D3 receptor (Homo sapiens), sequence (P11473 whole entry, looked up): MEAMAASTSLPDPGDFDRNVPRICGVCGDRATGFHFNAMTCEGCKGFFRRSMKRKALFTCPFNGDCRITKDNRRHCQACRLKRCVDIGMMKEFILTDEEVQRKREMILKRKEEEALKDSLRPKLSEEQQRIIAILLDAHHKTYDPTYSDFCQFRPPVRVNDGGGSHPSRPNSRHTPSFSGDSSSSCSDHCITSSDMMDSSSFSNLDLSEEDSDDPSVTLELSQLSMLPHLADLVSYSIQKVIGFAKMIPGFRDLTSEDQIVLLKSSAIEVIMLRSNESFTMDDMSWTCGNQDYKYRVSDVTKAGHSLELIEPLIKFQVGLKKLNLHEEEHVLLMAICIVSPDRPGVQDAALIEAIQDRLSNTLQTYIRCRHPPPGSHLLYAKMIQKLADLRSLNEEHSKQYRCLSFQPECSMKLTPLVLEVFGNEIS
Summary of the method: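 Following 4 h attachment at 37C, VDR-bla cells (2,000 per well) received DMSO-dissolved compounds or controls. After 16 h incubation, LiveBLAzer B/G FRET substrate was added and fluorescence read 2 h later at room temperature.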

[19] = biological target: Peroxisome proliferator-activated receptor delta (Homo sapiens) (UniProt Q03181); assay: qHTS assay to identify small molecule agonists of the peroxisome proliferator-activated receptor delta (PPARd) signaling pathway (AID 743212)
Summary of the method: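 Beta-lactamase reporter read by fluorescence (LiveBLAzer B/G FRET, 2 h, room temperature). Test agents, in DMSO, incubated at 37 C with PPARd-bla HEK293H cells.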

[20] = biological target: Vitamin D3 receptor (Homo sapiens) (UniProt P11473); assay: qHTS assay to identify small molecule antagonists of the vitamin D receptor (VDR) signaling pathway (AID 743223; active = well fitted inhibition curve with a large enough effect in the signal ratio in the repeat runs, not every such curve was filed as active; the % refers to the signal ratio; also: % is scaled to controls: 0 for no effect and ±100 for the full control effect)
Summary of the method: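 Agonist 1alpha,25-dihydroxyvitamin D3 (3 nM in well) was added with each compound to VDR-bla cells preincubated 4 h. Cells stood 16 h at 37C, then FRET substrate 2 h at room temperature; fluorescence intensity recorded.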

NCCCC[C@H](N[C@@H](CCc1ccccc1)C(=O)O)C(=O)N1CCC[C@H]1C(=O)O
inactive: outcome [1] | outcome [2] | outcome [3] | outcome [4] | outcome [5] | outcome [6] | outcome [7] | outcome [8] | outcome [9] | outcome [10] | outcome [11] | Potency [12] | outcome [13] | outcome [14] | Potency [15]

CCC1C(=O)OCC1Cc1cncn1C (configuration not stated)
inactive: outcome [1] | outcome [16] | outcome [17] | outcome [3] | outcome [5] | outcome [18] | outcome [7] | outcome [8] | outcome [9] | outcome [10] | outcome [11] | Potency [12] | outcome [13] | outcome [14] | Potency [15]

Clc1cc(Cl)cc(Cl)c1
inactive: outcome [1] | outcome [19] | outcome [17] | outcome [3] | outcome [5] | outcome [18] | outcome [20] | outcome [6] | outcome [8] | outcome [9] | outcome [10] | outcome [11] | Potency [12] | outcome [13] | outcome [14] | Potency [15]

CC[N+](C)(CC)CCOC(=O)C1c2ccccc2Oc2ccccc21
inactive: outcome [19] | outcome [16] | outcome [17] | outcome [3] | outcome [5] | outcome [18] | outcome [20] | outcome [6] | outcome [7] | outcome [8] | outcome [9] | outcome [10] | outcome [11] | Potency [12] | outcome [13] | outcome [14] | Potency [15]

CC(=O)OCC(=O)[C@@]1(O)[C@H](C)C[C@H]2[C@@H]3CCC4=CC(=O)C=C[C@]4(C)[C@@]3(F)[C@@H](O)C[C@@]21C
inactive: outcome [19] | outcome [16] | outcome [3] | outcome [5] | outcome [18] | outcome [6] | outcome [7] | outcome [8] | outcome [9] | outcome [10] | outcome [11] | Potency [12] | outcome [13] | outcome [14] | Potency [15]

Cc1ccc(-c2ccccc2C#N)cc1
inactive: outcome [1] | outcome [19] | outcome [17] | outcome [2] | outcome [3] | outcome [4] | outcome [5] | outcome [18] | outcome [6] | outcome [7] | outcome [8] | outcome [9] | outcome [10] | outcome [11] | Potency [12] | outcome [13] | outcome [14] | Potency [15]

O=C(O)CCCC[P+](c1ccccc1)(c1ccccc1)c1ccccc1
inactive: outcome [1] | outcome [19] | outcome [16] | outcome [5] | outcome [18] | outcome [7] | outcome [8] | outcome [9] | outcome [10] | outcome [11] | Potency [12] | outcome [13] | outcome [14] | Potency [15]

CN(C)C(=O)Oc1ccc[n+](C)c1
inactive: outcome [1] | outcome [19] | outcome [3] | outcome [5] | outcome [6] | outcome [7] | outcome [8] | outcome [9] | outcome [10] | outcome [11] | Potency [12] | outcome [13] | outcome [14] | Potency [15]

NO
active: Potency [15] 44.5 µM
inactive: outcome [1] | outcome [16] | outcome [5] | outcome [20] | outcome [6] | outcome [7] | outcome [8] | outcome [9] | outcome [10] | outcome [11] | Potency [12] | outcome [13] | outcome [14]

C=C(C)C(=O)OCC1CCCO1 (configuration not stated)
inactive: outcome [1] | outcome [19] | outcome [17] | outcome [2] | outcome [3] | outcome [4] | outcome [5] | outcome [20] | outcome [6] | outcome [7] | outcome [8] | outcome [9] | outcome [10] | outcome [11] | Potency [12] | outcome [13] | outcome [14] | Potency [15]

CCCCCCCCCCOc1cc2c(=O)c(C(=O)OCC)c[nH]c2cc1OCC
inactive: activity change, negative = cytotoxicity [1] 8.81% [at 5.95 µM] | ratio activity, negative = inhibition [17] 0.26% [at 6.26 µM] | viability change, negative = cytotoxic [3] 4.21% [at 5.95 µM] | activity change, negative = cytotoxicity [5] 5.04% [at 5.95 µM] | activity change, negative = cytotoxicity [6] -0.151% [at 5.95 µM] | viability change, negative = cytotoxic [7] -0.675% [at 6.95 µM] | activity, negative = cytotoxic [8] 6.37% [at 6.95 µM] | activation [9] 2.24% [at 6.95 µM] | activity change, negative = cytotoxicity [10] -7.49% [at 6.95 µM] | activity, negative = cytotoxicity [11] 2.58% [at 8.39 µM] | activity change, negative = inhibition [12] 36.6% [at 8.39 µM] | viability change, negative = cytotoxic [13] 15.6% [at 6.97 µM] | activation [14] 9.42% [at 6.97 µM] | activation [15] -0.304% [at 6.98 µM]

CC(C)CCCO
inactive: outcome [1] | outcome [19] | outcome [17] | outcome [2] | outcome [3] | outcome [4] | outcome [5] | outcome [18] | outcome [20] | outcome [6] | outcome [8] | outcome [9] | outcome [10] | outcome [11] | Potency [12] | outcome [13] | outcome [14]

COC(=O)C1=C(C)NC(C)=C(C(=O)OC(C)C)C1c1cccc2nonc12 (configuration not stated)
inactive: outcome [19] | outcome [17] | outcome [3] | outcome [5] | outcome [18] | outcome [6] | outcome [7] | outcome [8] | outcome [9] | outcome [10] | outcome [11] | Potency [12] | outcome [13] | outcome [14] | Potency [15]
